# According to PubChem BioAssay AID686928 (Broad Institute, 2013):
# Measured potencies and affinities stand elsewhere. Calls of active or inactive are those of the source. The rule behind the calls is not given here.
# Test: HeLa cell cytotoxicity, dose response, cytotoxicity control, 24 h, plate reader, dry powder (AID 686928)
# Settings: series mostly up to 80 µM
row,Compound,outcome
1,Cn1cnc(=O)c2ccccc21,inactive
2,Cc1nc(=O)c2ccccc2n1-c1cccc(Cl)c1,inactive
3,O=C(CC1CCCCC1)Nc1nnc(-c2cccnc2)o1,inactive
4,CC(C)(C)OC(=O)N1CCC(C(=O)Nc2nnc(-c3ccc4c(c3)OCCO4)o2)CC1,inactive
5,O=C(Nc1nnc(-c2cccc(Cl)c2)o1)C1CCCCC1,inactive
6,Cc1ccc2cc3c(NC(=O)c4cccs4)nn(C)c3nc2c1,inactive
7,CCC(C)(C)C(=O)Nc1nnc(-c2ccc3c(c2)OCCO3)o1,inactive
8,CCn1nnnc1NC(C)c1ccc(N2CCCC2)cc1 (configuration not stated),inactive
9,COc1cccc(-n2cnc(=O)c3ccccc32)c1,inactive
10,c1ccc(CNc2nnc(-c3ccc4c(c3)OCCO4)o2)cc1,inactive
11,O=C(Cc1ccc(-c2ccccc2)cc1)NC1COC1,inactive
12,CCc1nc(=O)c2ccccc2n1-c1cccc(Cl)c1,inactive
13,O=c1ncn(-c2ccccc2Cl)c2ccccc12,inactive
14,O=C(CSc1nc2c(c(=O)[nH]1)CCCC2)NC1CCCCC1,inactive
15,O=S(=O)(Nc1nnc(-c2ccc3c(c2)OCCO3)o1)c1ccc(Cl)cc1,inactive
16,CCOC(=O)c1ccccc1Nc1cccc(Cl)c1,inactive
17,Cc1ccc2cc3c(NC(=O)c4ccoc4)nn(C)c3nc2c1,inactive
